Experimental data published in PubChem BioAssay AID485270 (The Scripps Research Institute Molecular Screening Center, 2010).
In all, about 330,000 compounds went through this assay and about 5,800 (1.8%) were called active. This is one part of a sample in which actives are shown more often than they occur. Cut-off read from the data, not from the text of the source: active = inhibition mostly above about 38% (no sharp cut-off); inactive = mostly below about 40%.

target: Orexin/Hypocretin receptor type 1 (Homo sapiens) (UniProt O43613); test: antagonists of human orexin 1 receptor (OX1R) (AID 485270); conditions: OX1R-expressing cells, FRET antagonist read-out; at 6.6 µM; hits give high values;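 note: 0% = agonist challenge alone and 100% = reference antagonist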
Sequence (O43613 whole entry, looked up): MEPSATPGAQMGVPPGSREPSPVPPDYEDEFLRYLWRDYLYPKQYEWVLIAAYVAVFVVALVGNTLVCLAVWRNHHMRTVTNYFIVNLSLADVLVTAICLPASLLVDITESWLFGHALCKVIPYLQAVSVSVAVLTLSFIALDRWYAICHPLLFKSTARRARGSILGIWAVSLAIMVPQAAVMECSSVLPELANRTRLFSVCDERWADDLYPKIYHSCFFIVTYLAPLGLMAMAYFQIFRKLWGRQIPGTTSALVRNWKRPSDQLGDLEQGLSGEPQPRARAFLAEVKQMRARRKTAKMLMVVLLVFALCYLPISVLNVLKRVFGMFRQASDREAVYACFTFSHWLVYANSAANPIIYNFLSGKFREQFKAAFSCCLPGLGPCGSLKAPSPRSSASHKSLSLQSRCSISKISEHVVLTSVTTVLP

| SMILES | inhibition |
| --- | --- |
| CCOC(=O)C1=CN(Cc2ccc(Br)cc2)S(=O)(=O)NC1C (stereo not drawn) | 8.5% (inactive) |
| CCOc1ccc(N2CC(C(=O)NCCN3C(=O)S/C(=C\c4cccnc4)C3=O)CC2=O)cc1 (stereo not drawn) | 55.7% (active) |
| CCOC(=O)C1Sc2[nH]c(=O)sc2C(c2ccc(Cl)cc2)C1C(=O)OCC (stereo not drawn) | 49.6% (active) |
| O=C(CN1C(=O)c2cccc3cccc1c23)Nc1ccccc1 | 26.3% (inactive) |
| C[C@@H]1C(c2ccc(F)cc2)=NN(c2ccc(Br)cc2)[C@H]1C(=O)N1CCOC1=O | 13.5% (inactive) |
| Cc1nn(-c2ccccc2)c(Cl)c1/C=N/NC(=O)c1nn(C)cc1[N+](=O)[O-] | 41.5% (inactive) |
| Cc1[nH]n(C)c(=O)c1C(=O)c1c(-c2c(Cl)cccc2Cl)noc1C | 38.8% (inactive) |
| CN1c2ccc(C=O)c3c(C=O)ccc(c23)N(C)C1(C)C | 38.9% (active) |
| COc1ccc(C2=Nn3c(nnc3-c3ccccc3OC)SC2)cc1OC1CCCC1 | 11.2% (inactive) |
| CC1CCCN(C(=O)CN2C(=O)c3ccccc3S2(=O)=O)C1 (stereo not drawn) | 1.18% (inactive) |
| N#CCCN(C(=O)COC(=O)c1ccc2c(c1)OCCO2)c1ccccc1 | 11% (inactive) |
| CC(=NNC(=O)c1ccc2nc[nH]c2c1)c1ccc(Br)cc1 | 4.88% (inactive) |
| CN(C)C(=O)c1coc2nc3ccccc3nc12 | 7.78% (inactive) |
| Cc1ccc(C)c(S(=O)(=O)N2CCN(c3ncnc4sccc34)CC2)c1 | 28.6% (active) |
| CN(CCOc1ccc(Br)cc1)CC(=O)Nc1cccc(S(=O)(=O)NC2=NCCC2)c1 | 18.8% (inactive) |
| CCN(C(=O)COC(=O)CCC(=O)c1cccs1)C1CCCCC1 | 3.19% (inactive) |
| CCC(=O)N(C)C(c1ccccc1Cl)c1nnnn1-c1c(C)cccc1C (stereo not drawn) | 74.2% (active) |
| O=C(Nc1cc(S(=O)(=O)N2CCOCC2)ccc1N1CCOCC1)c1c(F)cccc1Cl | 8.73% (inactive) |
| Cc1cc(NC(=O)CSc2nnnn2-c2ccc(F)cc2)no1 | 10.1% (inactive) |
| O=C(CN1C(=O)c2cccc3cccc(c23)C1=O)N1CCCCC1 | 79.7% (active) |
| O=C(Nc1ccc(N2CCOCC2)cc1)c1cccc(S(=O)(=O)N2CCOCC2)c1 | 1.87% (inactive) |
| CC(C)(C)OC(=O)C[C@@H]1C/C=C\C[C@@H](CC(=O)N[C@H](CO)Cc2ccccc2)C(=O)NCCOC1=O | 5.83% (inactive) |
| O=C(COC(=O)/C=C/c1cccc(Cl)c1)NCc1cccs1 | 5.6% (inactive) |
| COc1ccc(C(=O)NCCc2ccc(S(N)(=O)=O)cc2)cc1OC | 17.6% (inactive) |
| COc1ccccc1-c1nnc(-c2ccc(F)cc2)o1 | 4.73% (inactive) |
| CS(=O)(=O)N(CC(=O)N1CCN(c2cccc(Cl)c2)CC1)c1ccccc1 | -2.69% (inactive) |
| C=CCSc1nsc(NC(=O)Nc2cccc(C(C)=O)c2)n1 | 58.4% (active) |

| SMILES | inhibition |
| --- | --- |
| Cc1cc2nc3c(=O)n(Cc4ccccc4)c(=O)[nH]c3nc2cc1N | 14.8% (inactive) |
| O=C(OCC(=O)N1CCCCCC1)c1ccc(Br)c(S(=O)(=O)N2CCOCC2)c1 | 7.11% (inactive) |
| CCOc1cc(/C=C(\C#N)c2nc(-c3cccs3)c(NC(C)=O)s2)ccc1O | 65.7% (active) |
| CCN1C[C@@H]2[C@@H]3C(=O)N(Cc4ccccc4)C(=O)[C@@H]3[C@](Cc3ccccc3)(C(=O)OC)N2C1=NC1CCCCC1 | 5.88% (inactive) |
| COc1ccc(CNC(=O)c2cc3c(=O)n4ccccc4nc3n(CC3CCCO3)c2=N)cc1 (stereo not drawn) | 54.9% (active) |
| COc1ccc(CNc2nc3c(c(=O)[nH]c(=O)n3C)n2Cc2ccccc2)cc1 | -5.7% (inactive) |
| COc1ccccc1NC(=O)COC(=O)CNC(=O)C1CCCCC1 | 5.3% (inactive) |
| O=C(N/N=C/c1c(Cl)[nH]c2ccccc12)c1sc2ccccc2c1Cl | 100% (active) |
| O=C1c2ccccc2[C@@H]2C[C@@H](O)[C@H](Nc3ccccc3Cl)CCN12 | 7.11% (inactive) |
| COC(=O)C1CCN(C(=O)COC(=O)c2cc(S(=O)(=O)N3CCOCC3)ccc2C)CC1 | -3.08% (inactive) |
| O=C(CNC(=O)c1ccccc1F)OCC(=O)c1c[nH]c2ccccc12 | 3.49% (inactive) |
| COc1ccc(CN2C(CC(=O)Nc3cccnc3)c3ccc(C(F)(F)F)cc3S2(=O)=O)cc1 (stereo not drawn) | 12.3% (inactive) |
| NCCN1CCN2C(=O)CN(C(=O)c3ccccc3)CC12 (stereo not drawn) | 6.95% (inactive) |
| COc1ccc(NC(=O)CS(=O)(=O)c2ccccc2)cc1 | -4.46% (inactive) |
| Cc1cccc(OCC(=O)OCC(=O)Nc2ccc(Cl)cn2)c1 | 4.09% (inactive) |
| CCOC(=O)C/C(C)=N\Nc1ccc([N+](=O)[O-])cc1[N+](=O)[O-] | 55.3% (active) |
| COc1ccc(C(=O)COC(=O)CN2C(=O)C3CC=CCC3C2=O)c(OC)c1 (stereo not drawn) | 0.55% (inactive) |
| O=C(CNC(=O)c1ccco1)NNC(=O)c1ccc(Br)cc1 | 1.51% (inactive) |
| O=C1CC2(CCCC2)C(=O)N1CN1CCN(S(=O)(=O)c2ccc(F)cc2F)CC1 | 6.49% (inactive) |
| Cc1ccc(C)c(N2CCN(S(=O)(=O)c3c(C)[nH]c(C)c3C(=O)N3CCCC3)CC2)c1 | 5.67% (inactive) |
| O=C(N/N=C/c1cc(Br)c(O)c([N+](=O)[O-])c1)C(O)(c1ccccc1)c1ccccc1 | 28.3% (inactive) |
| COc1cc(C2CC(=O)Oc3cc(OC)c(OC)c(OC)c32)cc(OC)c1OC (stereo not drawn) | 5.32% (inactive) |
| CCOC(=O)[C@H]1[C@H]2COc3ccccc3[C@@H]2N2C(=O)CN(Cc3ccccc3)C(=O)[C@@]12C | 11.5% (inactive) |
| C=CCSc1nnc(NC(=O)c2ccc(NC(C)=O)cc2)s1 | 5.19% (inactive) |
| Cn1c(/C(C#N)=C2/CCCCCN2)nc2ccccc21 | 11.5% (inactive) |
| C=CC1=C(C(=O)O)N2C(=O)[C@@H](NC(=O)/C(=N\OCC(=O)O)c3csc(N)n3)[C@H]2SC1 | 9.76% (inactive) |
